# Test results from the antibiotic and cytotoxicity screens of Wong et al. (2023).
# About 3,300 (8.5%) of roughly 39,000 compounds were called active. This is one part of a sample in which actives are shown more often than they occur.
# Test system: HepG2
# Assay: cytotoxicity call (relative viability < 0.9)
# Details: 10 µM
row,SMILES,cytotoxicity call
1,C[C@@H]1CN([C@H](C)CO)C(=O)Cc2cc(NS(=O)(=O)c3ccc(Cl)cc3)ccc2O[C@@H]1CN(C)Cc1ccc(-c2ccccc2)cc1,active
2,Cc1ccc(S(=O)(=O)Nc2ccc3c(c2)C(=O)N([C@H](C)CO)C[C@@H](C)[C@H](CN(C)Cc2ccc(Cl)c(Cl)c2)OCCCC[C@@H](C)O3)cc1,active
3,C[C@H]1CN([C@@H](C)CO)C(=O)c2cccc(NS(=O)(=O)c3cccs3)c2O[C@H]1CN(C)S(C)(=O)=O,inactive
4,CC(C)NC(=O)N(C)C[C@@H]1Oc2ccc(NS(=O)(=O)c3ccc(F)cc3)cc2C(=O)N([C@H](C)CO)C[C@H]1C,inactive
5,CO[C@H]1O[C@H](CO)[C@@H](OC(=O)c2ccc(Br)cc2)[C@@H]2OC(=O)[C@@H](Cc3ccccc3)C/C=C/C[C@H](Cc3ccccc3)C(=O)O[C@@H]12,inactive
6,COc1ccc(NC(=O)Nc2ccc3c(c2)C(=O)N([C@H](C)CO)C[C@@H](C)[C@@H](CN(C)C(=O)Nc2cccc4ccccc24)O3)cc1,inactive
7,C[C@@H]1CN([C@@H](C)CO)C(=O)c2c(c3ccccc3n2C)-c2ccccc2CO[C@H]1CN(C)C(=O)Nc1cccc(C(F)(F)F)c1,active
8,O=C1CN(S(=O)(=O)Cc2ccccc2)C[C@H]2[C@@H](c3ccc(C#Cc4cccc(F)c4)cc3)[C@@H](CO)N12,inactive
9,N=C(N)NCCCC[C@@H]1NC(=O)CCSSC[C@@H](C(N)=O)NC(=O)[C@@H]2CCCN2C(=O)[C@H](Cc2c[nH]c3ccccc23)NC(=O)[C@H](CC(=O)O)NC(=O)CNC1=O,inactive
10,CN1N=C(N)c2cn([C@@H]3O[C@H](COP(=O)(O)O)[C@@H](O)[C@H]3O)c3ncnc1c23,inactive
11,C[C@@H]1CN([C@H](C)CO)C(=O)c2cc(NC(=O)Nc3ccccc3)ccc2O[C@@H](C)CCCCO[C@@H]1CN(C)C(=O)Cc1ccccc1,inactive
12,COCCNC(=O)C[C@H]1CC[C@@H](NS(=O)(=O)c2ccc(C)cc2)[C@@H](CO)O1,inactive
13,Cc1noc(C)c1NC(=O)Nc1ccc2c(c1)C(=O)N([C@H](C)CO)C[C@H](C)[C@@H](CN(C)C(=O)NC1CCCCC1)OCCCC[C@H](C)O2,inactive
14,C[C@@H]1CN([C@H](C)CO)C(=O)Cc2cc(NC(=O)Cc3cn(C)c4ccccc34)ccc2O[C@H]1CN(C)Cc1ccc(C(F)(F)F)cc1,inactive
15,C[C@@H]1CN([C@H](C)CO)C(=O)c2c(c3ccccc3n2C)-c2ccccc2CO[C@H]1CN(C)Cc1ccc(Cl)c(Cl)c1,inactive
16,c1cnc2c(c1)OCCN2,inactive
17,C[C@@H]1CCCCO[C@@H](CN(C)S(=O)(=O)c2cccs2)[C@@H](C)CN([C@H](C)CO)C(=O)c2cc(NC(=O)Nc3ccc(C(F)(F)F)cc3)ccc2O1,inactive

row,SMILES,cytotoxicity call
1,C[N+](C)(C)CC(O)CC(=O)[O-] (stereo not drawn),active
2,C[C@@H]1CCCCO[C@@H](CN(C)S(=O)(=O)c2ccc(F)cc2)[C@H](C)CN([C@H](C)CO)C(=O)c2cc(NC(=O)Nc3ccc(F)cc3)ccc2O1,active
3,COc1ccc(CN(C)C[C@@H]2OCCCC[C@@H](C)Oc3ccc(NC(=O)Nc4ccc5c(c4)OCO5)cc3C(=O)N([C@@H](C)CO)C[C@@H]2C)cc1,active
4,Cc1ccc(S(=O)(=O)N[C@@H]2C=C[C@H](CC(=O)NCCN3CCCCC3)O[C@H]2CO)cc1,inactive
5,C[C@H]1CCCCO[C@@H](CN(C)C(=O)Nc2ccc(F)cc2)[C@@H](C)CN([C@@H](C)CO)C(=O)c2cc(NC(=O)Nc3ccc(C(F)(F)F)cc3)ccc2O1,inactive
6,C[C@@H]1CN([C@H](C)CO)C(=O)Cc2cc(NC(=O)Cn3cnnn3)ccc2O[C@H]1CN(C)S(=O)(=O)c1ccc(Cl)cc1,inactive
7,C[C@H]1[C@H]([Si](C)(C)F)[C@@H](CCO)O[C@]12C(=O)N(Cc1ccccc1)c1ccc(N3C(=O)c4ccccc4Oc4ccccc43)cc12,inactive
8,Cc1noc(C)c1NC(=O)Nc1ccc2c(c1)C(=O)N([C@@H](C)CO)C[C@H](C)[C@@H](CN(C)S(=O)(=O)c1ccc(Cl)cc1)OCCCC[C@H](C)O2,inactive
9,C[C@@H]1CCCCO[C@@H](CN(C)Cc2ccc(Cl)c(Cl)c2)[C@H](C)CN([C@@H](C)CO)C(=O)c2cc(NC(=O)Nc3ccc(F)cc3)ccc2O1,inactive
10,O=C(O)c1ccc(-n2nc(-c3ccccc3O)nc2-c2ccccc2O)cc1,active
11,CNC(=O)[C@H]1O[C@@H](n2cnc3c(NCc4cccc(I)c4)ncnc32)[C@H](O)[C@@H]1O,inactive
12,C[C@@H]1CCCCO[C@H](CN(C)S(=O)(=O)c2ccccc2)[C@@H](C)CN([C@@H](C)CO)C(=O)c2cc(NC(=O)Nc3cccc4ccccc34)ccc2O1,inactive
13,C[C@H](CO)N1C[C@H](C)[C@H](CN(C)S(=O)(=O)c2ccc(F)cc2)Oc2ccc(NS(C)(=O)=O)cc2C1=O,inactive
14,COc1cccc(CN(C)C[C@@H]2OCc3ccccc3-c3c(n(C)c4ccccc34)C(=O)N([C@@H](C)CO)C[C@H]2C)c1,inactive
15,COc1ccccc1CNC(=O)C[C@H]1CC[C@H]2[C@@H](COC[C@H](O)CN2C(=O)Nc2ccc(F)cc2)O1,active
16,CC[N+](C)(CC)Cc1ccccc1,inactive
